In all, about 340,000 compounds went through this assay and about 2,100 (0.62%) were called active. A selection follows. Results with a measured potency or affinity are listed apart. A number with no mark means an inactive call.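 The calls were made as follows: active = first-screen hits whose inhibition reached a set limit at any dose in the follow-up dose series; inconclusive = inhibition above the set first-screen limit but never retested; inactive = the rest.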

The target in this experiment is Rac GTPase-activating protein 1 (Homo sapiens) (UniProt Q9H0H5). Nature of the experiment: blockers of MgcRacGAP-driven Rac1 GTP hydrolysis – biochemical, ADP Hunter fluorescence, primary and confirmatory, confirmation (AID 624330).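 Also: fluorescence reports GDP produced by GAP-driven GTP hydrolysis.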 The following applies: MgcRacGAP-stimulated Rac1 GTP hydrolysis, at 30 µM, stronger effect = higher value, GST-tagged Rac1 F28L mutant substrate.
Rac GTPase-activating protein 1 (Homo sapiens), sequence (Q9H0H5 whole entry, looked up): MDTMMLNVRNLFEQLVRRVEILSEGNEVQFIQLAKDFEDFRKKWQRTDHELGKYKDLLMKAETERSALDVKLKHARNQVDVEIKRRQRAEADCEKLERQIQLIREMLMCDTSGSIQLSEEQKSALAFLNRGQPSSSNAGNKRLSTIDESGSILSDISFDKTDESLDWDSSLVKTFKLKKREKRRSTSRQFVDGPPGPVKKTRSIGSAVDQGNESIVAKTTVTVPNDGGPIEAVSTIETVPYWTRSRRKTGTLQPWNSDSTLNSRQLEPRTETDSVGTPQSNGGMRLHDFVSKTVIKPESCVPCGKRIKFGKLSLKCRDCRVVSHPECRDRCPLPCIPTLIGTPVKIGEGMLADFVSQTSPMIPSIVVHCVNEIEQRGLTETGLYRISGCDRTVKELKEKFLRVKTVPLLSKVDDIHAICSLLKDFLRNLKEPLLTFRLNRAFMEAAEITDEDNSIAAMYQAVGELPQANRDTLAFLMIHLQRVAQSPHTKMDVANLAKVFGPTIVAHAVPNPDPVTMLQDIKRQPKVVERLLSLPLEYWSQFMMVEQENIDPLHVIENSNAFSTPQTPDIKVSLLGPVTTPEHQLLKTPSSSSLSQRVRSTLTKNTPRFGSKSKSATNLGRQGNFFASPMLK
On to `CCn1c(SCC(=O)N/N=C/c2ccc(O)c(OC)c2)nc2ccccc21`, for which the inhibition is 12%.

Turning to `C/C(=N/NC(=O)CSc1nc2ccccc2n1C)c1ccncc1`, the inhibition was 8.72%.

For `C/C(=N/NC(=O)CSc1nc2ccccc2n1C)c1ccco1`, the inhibition was 7.14%.

For the compound `COc1cc(/C=N/NC(=O)CSc2nc3ccccc3n2C)cc(OC)c1OC`, the inhibition is -9.37%.

For the compound `C/C(=N\NC(=O)CSc1nc2ccccc2o1)c1cccc(O)c1`, the inhibition is 10.7%.

On to `CC(=NNC(=O)CSc1nc2ccccc2o1)c1ccco1`, for which the inhibition was 3.04%.

`COc1ccccc1C(=O)NC(CCSC)C(=O)NCC(c1ccco1)N(C)C` (configuration not stated): the inhibition was 10.1%.

Consider `O=C(O)c1ccc(N2CCS(=O)(=O)CC2)cc1`, for which the inhibition was 2.19%.

`CON(C)c1nc(NCC(C)C)nc(OCC#N)n1`: the inhibition is -6.48%.

Turning to `CCn1c(=O)c2cc(C(=O)N3CCN(C)CC3)sc2c2ccccc21`, the inhibition is 7.75%.

`COc1ccc(NC(=O)CC2S/C(=N\c3nccs3)N(C)C2=O)cc1` (configuration not stated): the inhibition is 13.7%.

In the case of `COc1cc2nncc(SC)c2cc1OC`, the inhibition was 8.55%.

Take `CCCn1c(SCC(=O)N(CC)c2c(N)n(Cc3ccccc3)c(=O)[nH]c2=O)nnc1-c1ccncc1`: the inhibition is -0.81%.

Consider `COc1ccc(OCCCC(=O)NCCc2ccc(OC)c(OC)c2)cc1`, for which the inhibition is 5.19%.

As for `CCC(=O)Nc1cc(C(F)(F)F)ccc1N1CCOCC1`, the inhibition was -1.84%.

For the compound `O=C(CNCc1cccnc1)Nc1cc(C(F)(F)F)ccc1N1CCOCC1`, the inhibition is 28.2%.

On to `O=C(c1cc(Br)c[nH]1)N1CCSCC1`, for which the inhibition was 9.76%.

Take `COc1ccc(CN2CCN(C3CCOCC3)CC2CCO)c(C)c1C` (configuration not stated): the inhibition was 13%.

In the case of `COc1cc(C2=NOC(C(=O)N3CCOCC3)C2)cc(OC)c1OC` (configuration not stated), the inhibition is 7.04%.

`OCCN1CCN(CCCN2c3ccccc3Sc3ccc(C(F)(F)F)cc32)CC1`: the inhibition is 3.74%.

For `OCCN1CCN(C(=S)Nc2cccc(C(F)(F)F)c2)CC1`, the inhibition was 24%.

For `C[C@@H]1CN([C@@H](C)CO)C(=O)c2cc(Br)cnc2O[C@H]1CN(C)C(=O)CCN1CCCCC1`, the inhibition is 14.8%.

Turning to `S=C(N/N=C/c1ccc(Cl)cc1)N1CCOCC1`, the inhibition is 0.9%.

As to `Cc1ccc(/C=N/NC(=S)N2CCOCC2)cc1`, the inhibition was 4.05%.

For the compound `O=S(=O)(c1ccc(Cl)c(NC(=S)N/N=C/c2c(F)cccc2F)c1)N1CCOCC1`, the inhibition is 9.48%.

For the compound `O=[N+]([O-])c1cc(Cl)cc(/C=N/NC(=S)Nc2cc(S(=O)(=O)N3CCOCC3)ccc2Cl)c1O`, the inhibition is 10%.

As to `N#Cc1ccccc1NS(=O)(=O)c1cc2c3c(c1)CCC(=O)N3CCC2`, the inhibition was -1.72%.

`COc1cc(NC(=O)CCN2CCN(CCO)CC2)cc(OC)c1`: the inhibition was 4.08%.

In the case of `OC(CNCC1COc2ccccc2O1)COc1ccccc1F` (configuration not stated), the inhibition was 8.38%.

In the case of `OC(CNCC1COc2ccccc2O1)COc1ccc(Cl)cc1` (configuration not stated), the inhibition was 6.5%.

`Cc1ccc2nc(C)cc(C(=O)N3CCCC(CO)(Cc4ccccc4C)C3)c2c1` (configuration not stated): the inhibition was 8.23%.

With `CN(C)c1ccc(CN(C)C2CCCCC2)cc1`, the inhibition is 7.28%.

Turning to `CN(C)c1ccc(CCc2ccc(N)cc2)cc1`, the inhibition was 31.6%.

As for `COc1ccc(C(CCNCc2ccc(OC(C)C)cc2)c2ccccc2OC)cc1` (configuration not stated), the inhibition is 7.13%.

Consider `Cc1c(N=C2C(=O)Nc3ccccc32)c(=O)n(-c2ccccc2)n1C`, for which the inhibition was 1.01%.

Regarding `CCc1ccc(N=C2NC(=O)/C(=C/c3cc(OC)c(O)c(OC)c3)S2)cc1`, the inhibition is 14.6%.

In the case of `Cc1c(N2C(=O)/C(=C\c3ccccc3O)SC2=S)c(=O)n(-c2ccccc2)n1C`, the inhibition is 3.93%.

Consider `Cc1c(N2C(=O)/C(=C/c3ccccc3)SC2=S)c(=O)n(-c2ccccc2)n1C`, for which the inhibition is 6.19%.

Take `O=C1NC(=Nc2ccccc2)S/C1=C\c1ccccc1`: the inhibition was 3.51%.

`COc1cc(/C=C2\SC(=Nc3ccc(O)cc3)NC2=O)cc(OC)c1O`: the inhibition is 27.1%.

`Cn1c(SCC(=O)NCc2cccs2)nnc1-c1ccncc1`: the inhibition was 5.96%.

In the case of `O=C(NCc1cc(C(F)(F)F)ccc1Cl)c1cccc2c1C(=O)c1ccc(N3CCCCC3)cc1S2(=O)=O`, the inhibition is 5.32%.

As for `COC(=O)C1CC2=C(CCCC2=O)NC1=O` (configuration not stated), the inhibition is 5.59%.

In the case of `COc1ccc(O)c(-c2cc(-c3cccc(Br)c3)n[nH]2)c1`, the inhibition is 10.7%.

Consider `COc1ccc(NC(=O)C2CCN(C(=O)Cc3ccccc3)CC2)c(OC)c1`, for which the inhibition is 8.8%.

Take `C/C(=N\NS(C)(=O)=O)c1ccc(C)cc1`: the inhibition was 5.59%.

In the case of `Cc1cccc(C(=O)Nc2ccc(C(=O)N/N=C/c3ccco3)cc2)c1`, the inhibition was 1.6%.

As to `CN(Cc1ccc(Cl)cc1Cl)C(=O)C1CSC2(C)CCC(=O)N12` (configuration not stated), the inhibition is 7.87%.

On to `O=S(=O)(/N=C(/Nc1nccs1)c1ccc(F)cc1)c1ccccc1`, for which the inhibition is -7.34%.

In the case of `COc1cccc(OC)c1OCCCCN1CCCCC1`, the inhibition was 19.4%.

For `COc1cccc(OC)c1OCCN1CCCC1`, the inhibition is -3.59%.

As for `COc1cccc(OC)c1OCCCCCCN1CCN(C)CC1`, the inhibition was 4.56%.

Consider `Cc1cccc(C)c1OCCCN1CCOCC1`, for which the inhibition is 9.47%.

As to `O=[N+]([O-])c1ccc(/C=N\N2CCN(Cc3ccccc3Cl)CC2)cc1`, the inhibition is 10%.

Consider `CC(=O)N1c2ccc(S(=O)(=O)NCCC(=O)NC3CCC(C)CC3)cc2CC1C` (configuration not stated), for which the inhibition is 6.14%.

`O=C(CSCC(=O)OCC(=O)c1ccc(Br)cc1)Nc1ccc(Br)cc1`: the inhibition was 2.71%.

With `C=CCn1c(C)cc(C(=O)COC(=O)CCc2cc(OC)c(OC)c(OC)c2)c1C`, the inhibition is 1.52%.

As for `COc1ccccc1NS(=O)(=O)c1ccc(C(=O)NCC(c2ccco2)N2CCCCC2)cc1` (configuration not stated), the inhibition was -5.8%.

For the compound `Cc1cc(C)c(OCCN(C)Cc2ccccc2)c(Br)c1`, the inhibition was 9.5%.

In the case of `Cc1ccc(Cl)c(OCCCCN(C)Cc2ccccc2)c1`, the inhibition is 26.2%.

`Cc1ccc(C(C)C)c(OCCCN(C)Cc2ccccc2)c1`: the inhibition was 13%.

As for `Cc1cc(C)c(C)c(OCCCCN(C)Cc2ccccc2)c1`, the inhibition was 26.2%.

As a reminder, the inhibition is the change of the read-out against control, counted positive when it falls.

These data come from PubChem BioAssay AID624330 (Southern Research Specialized Biocontainment Screening …, 2012).
